Results from PubChem BioAssay (NCI).
The panel holds about 79,000 compounds, 15% with a hit somewhere; the sample as a whole holds those more often. Calls of active or inactive are those of the source. Rule as the data show it: active = growth inhibition above about 70%; inactive = the rest.

Columns and labels:
[1] = NCI Yeast Anticancer Drug Screen. Data for the wt1 strain (AID 149);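 also: 0% = growth of vehicle-treated wt1 cultures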; conditions: S. cerevisiae wt1 strain (SPY 50644) growth inhibition, stronger effect = higher value
In short: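 Yeast wt1 strain exposed to compounds; growth inhibition measured relative to vehicle-treated controls.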

[2] = NCI Yeast Anticancer Drug Screen. Data for the rad50EPP+ strain (AID 151);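 also: 0% = growth of vehicle-treated control cultures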; conditions: S. cerevisiae rad50 mutant strain, stronger effect = higher value
In short: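 Compounds were applied to the rad50EPP+ yeast strain, which bears a defined DNA repair alteration, and growth inhibition was determined relative to vehicle-treated cultures.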

[3] = NCI Yeast Anticancer Drug Screen. Data for the rad50 strain (AID 155);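 also: 0% = growth of vehicle-only cultures of the same strain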; conditions: S. cerevisiae rad50 strain growth inhibition, stronger effect = higher value
In short: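 Yeast carrying a defined DNA repair defect were exposed to test compounds, and growth was compared with vehicle-treated controls to give percent inhibition.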

[4] = NCI Yeast Anticancer Drug Screen. Data for the mec2-1 strain (AID 157); conditions: S. cerevisiae mec2-1 strain, stronger effect = higher value
In short: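 Strain: mec2-1 (DNA repair/cell cycle alteration). Compound exposure, then growth measured; inhibition expressed relative to vehicle.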

[5] = NCI Yeast Anticancer Drug Screen. Data for the rad14 strain (AID 159);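 also: 0% = growth of vehicle-treated control cultures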; conditions: S. cerevisiae rad14 strain growth inhibition, stronger effect = higher value
In short: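 Yeast cells carrying a defined DNA-repair defect were exposed to compounds, and growth inhibition was calculated relative to vehicle-treated control cultures.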

[6] = NCI Yeast Anticancer Drug Screen. Data for the sgs1 mgt1 strain (AID 161);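 also: 0% = growth of cultures given vehicle only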; conditions: S. cerevisiae sgs1 mgt1 strain, stronger effect = higher value
In short: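 Read-out: growth inhibition vs vehicle controls. Cells: mutant yeast strain deficient in DNA damage repair.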

[7] = NCI Yeast Anticancer Drug Screen. Data for the CLN2oe strain (AID 163);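 also: 0% = growth of vehicle-only control cultures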; conditions: S. cerevisiae CLN2oe strain, stronger effect = higher value
In short: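 Growth of a genetically modified yeast strain is measured after compound exposure and compared with cultures given vehicle alone.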

[8] = NCI Yeast Anticancer Drug Screen. Data for the cln2 rad14 strain (AID 165);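 also: 0% = growth equal to vehicle treated cultures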; conditions: S. cerevisiae cln2 rad14 strain, stronger effect = higher value
In short: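 Compounds are applied to the cln2 rad14 yeast strain, and growth is then compared with that of vehicle-treated cultures to give inhibition.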

[9] = NCI Yeast Anticancer Drug Screen. Data for the bub3 strain (AID 167); conditions: S. cerevisiae bub3 mutant strain, stronger effect = higher value
In short: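 Compounds were applied to a genetically altered yeast strain carrying a cell-cycle control defect. Growth inhibition was scored against vehicle-treated controls.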

[10] = NCI Yeast Anticancer Drug Screen. Data for the wt2 strain (AID 169);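 also: 0% = growth of vehicle-treated yeast cultures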; conditions: S. cerevisiae wt2 strain growth inhibition, stronger effect = higher value
In short: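 This strain belongs to a panel of yeast strains with defined genetic alterations in DNA damage repair or cell cycle control. Compounds are applied, and growth inhibition is measured against vehicle-treated cultures.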

[11] = NCI Yeast Anticancer Drug Screen. Data for the mlh1 strain (AID 171);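 also: 0% = growth of vehicle-treated control cultures of the same strain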; conditions: S. cerevisiae mlh1 strain growth inhibition, stronger effect = higher value
In short: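 Growth of the mutant yeast strain after compound exposure, expressed as inhibition relative to vehicle-only controls.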

[12] = NCI Yeast Anticancer Drug Screen. Data for the sgs1 strain (AID 173);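 also: 0% = growth of vehicle-only control cultures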; conditions: S. cerevisiae sgs1 mutant, stronger effect = higher value
In short: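 Growth of a yeast strain bearing a defined genetic alteration is measured after compound treatment. Inhibition is expressed relative to vehicle-only controls.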

[13] = NCI Yeast Anticancer Drug Screen. Data for the mlh1 rad18 strain (AID 175); conditions: S. cerevisiae mlh1 rad18 strain growth inhibition, stronger effect = higher value
In short: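 Read-out is yeast growth inhibition, calculated against vehicle-only controls. The compound was applied to a strain engineered with DNA damage repair alterations.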

[14] = NCI Yeast Anticancer Drug Screen. Data for the rad18 strain (AID 177); conditions: S. cerevisiae rad18 mutant growth inhibition, stronger effect = higher value
In short: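 Growth of the mutant yeast strain after compound exposure, normalised to vehicle-only cultures.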

[15] = at 5.0 µM (retest, dose inferred, filed as 0.5)
[16] = at 50.0 µM (retest, dose inferred, filed as 5.0)

Measured: growth inhibition

COC(=O)C1(N2CCOCC2)CCC([C@@H](c2ccccc2)C(C)[N+](=O)[O-])C1 (stereo partly specified)
inactive: [1]; at 1.2 µM -3% | [1]; at 3.7 µM -2% | [1]; at 11.0 µM -2% | [1]; at 33.0 µM -3% | [1]; at 100.0 µM 4% | [2]; at 1.2 µM 2% | [2]; at 3.7 µM 3% | [2]; at 11.0 µM 15% | [2]; at 33.0 µM 54% | [3]; at 1.2 µM 0% | [3]; at 3.7 µM 2% | [3]; [15] 11% | [3]; at 11.0 µM 17% | [3]; at 33.0 µM 43% | [3]; [16] -3% | [3]; at 50.0 µM 57.2% | [4]; at 1.2 µM -3% | [4]; at 3.7 µM 1% | [4]; [15] 0% | [4]; at 11.0 µM 4% | [4]; at 33.0 µM 4% | [4]; [16] 2% | [4]; at 50.0 µM 26.4% | [4]; at 100.0 µM 34% | [5]; at 1.2 µM 1% | [5]; at 3.7 µM 1% | [5]; at 11.0 µM 6% | [5]; at 33.0 µM 9% | [5]; at 100.0 µM 39% | [6]; [15] 0% | [6]; [16] -2% | [6]; at 50.0 µM 20.6% | [7]; at 1.2 µM -9% | [7]; at 3.7 µM -4% | [7]; at 11.0 µM -10% | [7]; at 33.0 µM -3% | [7]; at 100.0 µM 9% | [8]; [15] -1% | [8]; [16] -2% | [8]; at 50.0 µM 8.15% | [9]; at 1.2 µM -1% | [9]; at 3.7 µM -12% | [9]; [15] 1% | [9]; at 11.0 µM -8% | [9]; at 33.0 µM -13% | [9]; [16] -29% | [9]; at 50.0 µM -2.55% | [9]; at 100.0 µM 24% | [10]; at 1.2 µM -2% | [10]; at 3.7 µM -3% | [10]; at 11.0 µM -4% | [10]; at 33.0 µM -4% | [10]; at 100.0 µM 11% | [11]; at 1.2 µM -3% | [11]; at 3.7 µM -2% | [11]; at 11.0 µM 1% | [11]; at 33.0 µM 3% | [11]; at 100.0 µM 25% | [12]; at 1.2 µM -1% | [12]; at 3.7 µM -1% | [12]; at 11.0 µM 1% | [12]; at 33.0 µM 7% | [12]; at 100.0 µM 49% | [13]; [15] 3% | [13]; [16] 3% | [13]; at 50.0 µM 27.5% | [14]; at 1.2 µM 1% | [14]; at 3.7 µM 2% | [14]; at 11.0 µM 6% | [14]; at 33.0 µM 14%
active: [2]; at 100.0 µM 86% | [3]; at 100.0 µM 94% | [14]; at 100.0 µM 82%

O=C(O)CN(CCNC(=O)OCC1c2ccccc2-c2ccccc21)CCNC(=O)OCC1c2ccccc2-c2ccccc21
active: [1]; at 33.0 µM 71% | [1]; at 100.0 µM 94% | [3]; at 33.0 µM 97% | [3]; at 50.0 µM 93.7% | [3]; at 100.0 µM 94% | [4]; at 33.0 µM 98% | [4]; at 50.0 µM 95.3% | [4]; at 100.0 µM 96% | [5]; at 33.0 µM 98% | [5]; at 100.0 µM 95% | [6]; at 50.0 µM 95.5% | [7]; at 33.0 µM 96% | [7]; at 100.0 µM 90% | [8]; at 50.0 µM 93.5% | [9]; at 33.0 µM 93% | [9]; at 50.0 µM 95% | [9]; at 100.0 µM 94% | [10]; at 11.0 µM 75% | [10]; at 33.0 µM 98% | [10]; at 100.0 µM 95% | [11]; at 33.0 µM 98% | [11]; at 100.0 µM 96% | [12]; at 33.0 µM 97% | [12]; at 100.0 µM 94% | [13]; at 50.0 µM 95.1% | [14]; at 33.0 µM 95% | [14]; at 100.0 µM 94%
inactive: [1]; at 1.2 µM -1% | [1]; at 3.7 µM -4% | [1]; at 11.0 µM 2% | [2]; at 1.2 µM 0% | [2]; at 3.7 µM 4% | [2]; at 11.0 µM 5% | [2]; at 33.0 µM 7% | [2]; at 100.0 µM 5% | [3]; at 1.2 µM -3% | [3]; at 3.7 µM -9% | [3]; [15] -21% | [3]; at 11.0 µM 11% | [3]; [16] 36% | [4]; at 1.2 µM -3% | [4]; at 3.7 µM -5% | [4]; [15] -10% | [4]; at 11.0 µM -3% | [4]; [16] -6% | [5]; at 1.2 µM 0% | [5]; at 3.7 µM 1% | [5]; at 11.0 µM 34% | [6]; [15] -1% | [6]; [16] -4% | [7]; at 1.2 µM -1% | [7]; at 3.7 µM 1% | [7]; at 11.0 µM 2% | [8]; [15] 3% | [8]; [16] 15% | [9]; at 1.2 µM -1% | [9]; at 3.7 µM 0% | [9]; [15] -16% | [9]; at 11.0 µM 1% | [9]; [16] -9% | [10]; at 1.2 µM -3% | [10]; at 3.7 µM -3% | [11]; at 1.2 µM -1% | [11]; at 3.7 µM -3% | [11]; at 11.0 µM 11% | [12]; at 1.2 µM 0% | [12]; at 3.7 µM -1% | [12]; at 11.0 µM 9% | [13]; [15] 3% | [13]; [16] 62% | [14]; at 1.2 µM -2% | [14]; at 3.7 µM -2% | [14]; at 11.0 µM 4%
